CYP2C19 inhib: blocks human cytochrome P450 2C19; 96,000 tested, 21% active; inhibition, % at 5 µM; P33261; CYP2C19 Supersomes, luciferin-H EGE luminescence, 30 min;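 active = CYP2C19 inhibition above a set limit at 5 µM in the primary screen, cut at about 50% in these data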;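 note: plate controls were negative control wells for no effect and 2.5 mM tranylcypromine positive control for full effect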
CYP2C9 activ: CYP2C9 (human) activation | recombinant CYP2C9, luciferin-H conversion, luminescence; hits give high values; factor 1 = untreated enzyme, 0 = blocked | P11712 | activation factor at 5 µM | 96,000 tested, 1.4% active;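 active = activation factor of 2 or more for CYP2C9 at a 5 µM dose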;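 note: 0 = sulfaphenazole-blocked wells and 1 = vehicle-only wells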
Target sequence (P11712 whole entry, looked up): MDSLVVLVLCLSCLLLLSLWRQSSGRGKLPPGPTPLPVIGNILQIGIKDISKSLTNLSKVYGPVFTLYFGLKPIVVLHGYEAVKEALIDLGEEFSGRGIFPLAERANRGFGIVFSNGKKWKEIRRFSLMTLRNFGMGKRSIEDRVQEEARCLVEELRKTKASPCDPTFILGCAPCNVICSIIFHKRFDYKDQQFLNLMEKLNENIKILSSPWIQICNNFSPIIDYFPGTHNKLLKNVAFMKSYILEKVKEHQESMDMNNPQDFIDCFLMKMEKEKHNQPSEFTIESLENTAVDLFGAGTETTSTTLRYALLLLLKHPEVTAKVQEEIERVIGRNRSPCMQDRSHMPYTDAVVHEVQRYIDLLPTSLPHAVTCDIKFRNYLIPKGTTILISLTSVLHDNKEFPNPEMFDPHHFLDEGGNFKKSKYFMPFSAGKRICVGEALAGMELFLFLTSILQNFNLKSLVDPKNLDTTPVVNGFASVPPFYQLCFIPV
D1 allo mod: allosterically modulates the human D1 dopamine receptor; P21728; HEK293 D1, CRE-luciferase, dopamine EC30 potentiation; actives deviate in either direction; B-score at 10 µM; 58,000 tested, 5.9% active; AID 641;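 active = luminescence count or its row- and column-corrected plate score outside the 99.7% band of the plate's sample wells, on either side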
CYP2C19 act: increases human CYP2C19 enzyme activity; recombinant CYP2C19, luciferin-H EGE luminescence; hits give high values; 0 = fully inhibited enzyme, 1 = untreated enzyme; activation factor at 5 µM; 96,000 tested, under 10 active; AID 1025;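 active = activation factor of at least 2 at 5 µM in the primary screen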;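 note: 0 = wells with 2.5 mM tranylcypromine and 1 = vehicle-only wells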
CYP2C9 inh: inhibitors of human CYP2C9; CYP2C9 Supersomes, luciferin-H conversion, luminescence; inhibition, % at 5 µM; 96,000 tested, 20% active; AID 777;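 active = blocking of liver enzyme CYP2C9 beyond about 50% at 5 µM, limit read from the data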
DAT uptake mod: changed human dopamine transporter uptake under cocaine IC80; Q01959; LLC-PK1 hDAT cells, [14C]-dopamine uptake with cocaine IC80; actives deviate in either direction; B-score at 10 µM; 110,000 tested, 1.3% active; AID 449768;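 active = Z score or B-score, a plate-position-corrected score, falls beyond the plate's 99.7% confidence bounds, in either direction; inactive = both scores lie inside the 99.7% bounds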;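 note: scored against the spread of the other compound wells on the same plate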
* = called active by the depositor. Shown are actives, neighbours in structure and some others; about 28% of the full set was active somewhere.

How did O=c1[nH]c(=O)n(Cc2ccco2)c(O)c1C=NCCCn1ccnc1 do in these assays?
CYP2C19 inhib: 6; CYP2C9 activ: 0.7; D1 allo mod: -0.38; CYP2C19 act: 0.9; CYP2C9 inh: 34

Results for COc1ccccc1/C=C1/C(=N/O)C2CCN1CC2 ?
CYP2C19 inhib: 91*; CYP2C9 activ: 1; D1 allo mod: 0.045; CYP2C19 act: 0.1; CYP2C9 inh: -5; DAT uptake mod: -0.85

How did COc1ccccc1OCCCn1cc(C(=O)c2ccco2)c2ccccc21 do in these assays?
CYP2C19 inhib: 98*; CYP2C9 activ: 0; D1 allo mod: -0.78; CYP2C19 act: 0; CYP2C9 inh: 96*; DAT uptake mod: -0.15

Results for CN(C)CCN=Cc1c(O)n(CCC2=CCCCC2)c(=O)[nH]c1=O ?
CYP2C19 inhib: 28; CYP2C9 activ: 0.8; D1 allo mod: 0.16; CYP2C19 act: 0.7; CYP2C9 inh: 16; DAT uptake mod: 0.24

Results for O=C(Cc1ccccc1)N1CCN(Cc2cccnc2)CC1 ?
CYP2C19 inhib: 76*; CYP2C9 activ: 1; CYP2C19 act: 0.2; CYP2C9 inh: -1; DAT uptake mod: -0.081

What do the screens show for `c1cncc(C2CCCCN2Cc2ccc3c(c2)OCO3)c1` (stereo not drawn)?
CYP2C19 inhib: 97*; CYP2C9 activ: 0.8; D1 allo mod: 0.029; CYP2C19 act: 0; CYP2C9 inh: 20; DAT uptake mod: 0.44

How did Nc1ccc(S(=O)(=O)N2CCCCC2c2cccnc2)cc1 (stereo not drawn) do in these assays?
CYP2C19 inhib: 31; CYP2C9 activ: 1; CYP2C19 act: 0.7; CYP2C9 inh: 0; DAT uptake mod: 0.084

Results for CCN(CC)CCCN=C(C)c1c(O)n(C2CCCCC2)c(=O)[nH]c1=O ?
CYP2C19 inhib: 50; CYP2C9 activ: 0.9; D1 allo mod: -0.19; CYP2C19 act: 0.5; CYP2C9 inh: 15; DAT uptake mod: 0.71

What do the screens show for `CCC(=NCCCN(CC)CC)c1c(O)n(C2CCCCC2)c(=O)[nH]c1=O`?
CYP2C19 inhib: 56*; CYP2C9 activ: 0.9; D1 allo mod: 0.47; CYP2C19 act: 0.4; CYP2C9 inh: 8; DAT uptake mod: 1.5

What do the screens show for `CCOc1cc(C=C2C(=O)NC(=O)NC2=O)ccc1OS(=O)(=O)c1ccccc1`?
CYP2C19 inhib: 54*; CYP2C9 activ: 1; CYP2C19 act: 0.5; CYP2C9 inh: 5; DAT uptake mod: -0.62

How did C=CCN1C(=O)C2(C(C(=O)OCC)=C(N)Oc3ccccc32)c2c1c1ccccc1oc2=O (stereo not drawn) do in these assays?
CYP2C19 inhib: 21; CYP2C9 activ: 0.5; D1 allo mod: 0.084; CYP2C19 act: 0.8; CYP2C9 inh: 53*; DAT uptake mod: -0.018

How did CN1CCN(C(=O)COc2ccc(S(=O)(=O)NCc3ccccc3)cc2Cl)CC1 do in these assays?
CYP2C19 inhib: -1; CYP2C9 activ: 1.3; CYP2C19 act: 1; CYP2C9 inh: -28; DAT uptake mod: -1.4

How did COc1cccc(C2C([N+](=O)[O-])=C(N)Oc3c2c(=O)oc2ccccc32)c1 (stereo not drawn) do in these assays?
CYP2C19 inhib: 11; CYP2C9 activ: 0.9; CYP2C19 act: 0.9; CYP2C9 inh: 14; DAT uptake mod: 0.74

How did O=C(c1ccco1)c1cn(Cc2ccc(Cl)cc2)c2ccccc12 do in these assays?
CYP2C19 inhib: 84*; CYP2C9 activ: 0.1; CYP2C19 act: 0.2; CYP2C9 inh: 94*; DAT uptake mod: 0.093

What do the screens show for `CC(C)NS(=O)(=O)c1ccc(OCC(=O)N2CCN(Cc3ccc4c(c3)OCO4)CC2)c(Cl)c1`?
CYP2C19 inhib: 71*; CYP2C9 activ: 0.8; CYP2C19 act: 0.3; CYP2C9 inh: 18; DAT uptake mod: 1.2

What do the screens show for `Cc1n[nH]c(C)c1CCN`?
CYP2C19 inhib: -15; CYP2C9 activ: 1; D1 allo mod: 0.057; CYP2C19 act: 1.2; CYP2C9 inh: -2; DAT uptake mod: 0.67

What do the screens show for `CCCSP1(=S)NCCCO1` (stereo not drawn)?
CYP2C19 inhib: 7; CYP2C9 activ: 0.9; CYP2C19 act: 0.9; CYP2C9 inh: 13; DAT uptake mod: -0.35

Results for CC(=NCCC1=CCCCC1)c1c(O)[nH]c(=O)[nH]c1=O ?
CYP2C19 inhib: 11; CYP2C9 activ: 0.8; D1 allo mod: 0.24; CYP2C19 act: 0.9; CYP2C9 inh: 25; DAT uptake mod: 0.13

What do the screens show for `N[C@@H](Cc1c[nH]c2ccccc12)c1nnc(SCc2ccccc2F)o1`?
CYP2C19 inhib: 32; CYP2C9 activ: 0.6; D1 allo mod: 0.082; CYP2C19 act: 0.7; CYP2C9 inh: 38; DAT uptake mod: -0.069

How did CCn1c(=O)cc(OCC(=O)N2CCN(Cc3ccc4c(c3)OCO4)CC2)c2ccccc21 do in these assays?
CYP2C19 inhib: 23; CYP2C9 activ: 0.8; D1 allo mod: -0.56; CYP2C19 act: 0.8; CYP2C9 inh: 16; DAT uptake mod: 0.072

What do the screens show for `CN(C)CCc1nn[nH]n1`?
DAT uptake mod: -0.27

What do the screens show for `CN(C)C1=NP(N(C)C)(N(C)C)=NC(c2ccccc2)=N1`?
CYP2C19 inhib: 3; CYP2C9 activ: 1; D1 allo mod: 0.14; CYP2C19 act: 1; CYP2C9 inh: -4; DAT uptake mod: -0.8

How did COc1ccc(Cn2c(N)c(C(=O)NCc3ccco3)c3nc4ccccc4nc32)cc1OC do in these assays?
CYP2C19 inhib: 42; CYP2C9 activ: 0.2; D1 allo mod: 1.7; CYP2C19 act: 0.6; CYP2C9 inh: 79*

Results for O=C(C1CC(c2ccc(F)cc2)=NO1)N1CCC2(CC1)OCCO2 (stereo not drawn) ?
CYP2C19 inhib: 94*; CYP2C9 activ: 1.1; CYP2C19 act: 0.1; CYP2C9 inh: -8; DAT uptake mod: 0.36

What do the screens show for `O=C(c1sc2ccccc2c1Cl)N1CCC2(CC1)OCCO2`?
CYP2C19 inhib: 82*; CYP2C9 activ: 1.8; D1 allo mod: -0.33; CYP2C19 act: 0.2; CYP2C9 inh: -79; DAT uptake mod: 0.97

How did CCCNC(=O)c1c(N)n(Cc2ccco2)c2nc3ccccc3nc12 do in these assays?
CYP2C19 inhib: -9; CYP2C9 activ: 0.7; CYP2C19 act: 1.1; CYP2C9 inh: 33; DAT uptake mod: 2.1

Results for CC[C@@H](C(N)=O)N1CCCC1=O ?
DAT uptake mod: 0.043

What do the screens show for `CC(C)CCC1(CN2CCCC2=O)C(=O)NC(=O)NC1=O`?
DAT uptake mod: -0.4

Results for CC(C)n1cc(C(=O)N(CC(=O)NC(C)(C)C)Cc2ccccc2)cn1 ?
DAT uptake mod: -0.034

What do the screens show for `CC(=O)Nc1ccccc1C(=O)OCc1ccc(C(=O)c2ccccc2)cc1`?
CYP2C19 inhib: 38; CYP2C9 activ: 0.3; CYP2C19 act: 0.6; CYP2C9 inh: 72*; DAT uptake mod: 0.12

How did CCCCn1c(O)c(C(CC)=Nc2ccc(C(=O)O)cc2)c(=O)[nH]c1=O do in these assays?
D1 allo mod: 0.6; DAT uptake mod: -1.2

How did COc1ccccc1N1CCN(Cc2cc(C)c(C)cc2O)CC1 do in these assays?
CYP2C19 inhib: 79*; CYP2C9 activ: 2.1*; CYP2C19 act: 0.2; CYP2C9 inh: -110

Screening data from PubChem BioAssay.
